From PubChem BioAssay come the findings set out here.

The source made the active and inactive calls.

Experiment [1] is described as follows: binders of probe aFSTL3 on microarray, primary screen, stem cell growth factor project, biochemical, small-molecule microarray, fluorescence 635/667 (AID 1064).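 Further: measures binding of the biotinylated anti-FSTL3 antibody to printed compounds.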 The note with it: higher = more signal.
Experiment [2] can be described thus: binders from COS7 lysate, DM2A8 probe, primary screen, torsin A project, cell lysate, small-molecule microarray, fluorescence 635/667 (AID 1065). Conditions: higher = more signal, COS7 lysate expressing mutant human TOR1A.
A short description of experiment [3]: binders of probe aFGF2 on microarray, primary screen, stem cell growth factor project, biochemical, small-molecule microarray, fluorescence 635/667 (AID 1067).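 Further: measures binding of biotinylated aFGF2 protein to printed compounds on slides; z-score merges feature fluorescence and signal-to-noise across triplicate slides.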 The note with it: higher = more signal.
A short description of experiment [4]: binders of probe aFGF10 on microarray, primary screen, stem cell growth factor project, biochemical, small-molecule microarray, fluorescence 635/667 (AID 1071).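 Further: score merges 667 nm spot intensity and signal to noise from triplicate slides.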 Conditions: higher = more signal.
The target in experiment [5] is Neurogenic locus notch homolog protein 2 (Homo sapiens) (UniProt Q04721). Nature of the experiment: Notch2 binders on small-molecule microarrays, primary screen, biochemical, small-molecule microarray, 635 nm fluorescence, stem cell growth factors (AID 1073). Conditions: Notch2 binding, higher = more signal.
Experiment [6] concerns the target Pro-neuregulin-1, membrane-bound isoform (Homo sapiens) (UniProt Q02297). Nature of the experiment: NRG1 binders on small-molecule microarrays, primary screen, psychiatric disease protein project, biochemical, small-molecule microarray, fluorescence 635/667 (AID 1075).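 Further: score combines 667 nm spot fluorescence with signal to noise.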 The note with it: NRG1 binding, 635 nm fluorescence, higher = more signal.
Experiment [7] relates to Neuregulin-1 EGF-like domain. The experiment can be described thus: binders of neuregulin-1 EGF-like domain, primary screen, biochemical, small-molecule microarray, 635 nm fluorescence (AID 1081).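 Further: binding of the protein to compounds printed on small-molecule microarray slides.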 The note with it: small-molecule microarray binding, higher = more signal.
Experiment [8] can be described thus: FRG1 promoter luciferase signal modulators, primary screen, FRG1 inhibition for FSHD, cell-based, C2C12 myotubes, firefly/Renilla luciferase, luminescence (AID 1084). Conditions: higher = more signal, called active from +8 up or from −8 down.
The nature of experiment [9]: binders of probe aFST on microarray, primary screen, stem cell growth factor project, biochemical, small-molecule microarray, fluorescence 635/667 (AID 1086).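 Further: score merges 667 nm fluorescence with signal-to-noise of each printed compound spot.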 The note with it: higher = more signal.
A short description of experiment [10]: binders of probe aHhip on microarray, primary screen, stem cell growth factor project, biochemical, small-molecule microarray, fluorescence 635/667 (AID 1087).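 Further: score merges spot fluorescence at 667nm with spot signal to noise ratio.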 The note with it: higher = more signal.
The test system of experiment [11] is PRMT1 (protein arginine N-methyltransferase 1). Nature of the experiment: PRMT1 binders on small-molecule microarrays, primary screen, biochemical, small-molecule microarray, 635 nm fluorescence (AID 1088).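 Further: binding of Prmt1 protein to compounds spotted on small-molecule microarray slides.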 The note with it: small-molecule microarray binding, higher = more signal.
The nature of experiment [12]: yeast growth modulation, basal conditions, primary screen, YJM789 clinical isolate, OD600, 24 h (AID 1089).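 Further: growth of clinical yeast isolate S. cerevisiae YJM 789 seeded 1000 cells per well; test concentration not given here.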 The note with it: S. cerevisiae YJM789 growth, higher = more signal, called active from +8 up or from −8 down.
Experiment [13] can be described thus: fission yeast growth modulation, primary screen, strain 972, OD600, 24 h, no modulator (AID 1090).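 Further: basal condition with compound alone and no growth modifier present; test concentration not given here.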 Conditions: S. pombe 972 growth, higher = more signal, called active from +8 up or from −8 down.
The nature of experiment [14]: S. cerevisiae growth modulation with rapamycin, primary screen, strain BY4716, OD600, 96 h (AID 1091). Further: test concentration not given here. The note with it: higher = more signal, called active from +8 up or from −8 down.
Experiment [15] addresses Torsin-1A-interacting protein 2 (Homo sapiens) (UniProt Q8NFQ8). The experiment can be described thus: LULL1 binders on small-molecule microarray, primary screen, cell lysate, human LULL1 lysate, 635/667 nm fluorescence (AID 1092).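 Further: probe is lysate of COS7 cells overexpressing human LULL1; score merges per-feature 667 nm fluorescence with signal-to-noise.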 The note with it: hLULL1 lysate binding, 635 nm fluorescence, higher = more signal.
Experiment [16] in a line: E. coli growth modulation, two-sided OD650, primary screen, E. coli filamentation project, strain DRC41, 24 h (AID 1093).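 Further: MC1000 strain lacking acrAB efflux and sulA so SOS filamentation is blocked; test concentration not given here.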 Conditions: OD650, 24 h, higher = more signal, called active from +8 up or from −8 down.
Experiment [17] can be described thus: small-molecule microarray binders of probe aLefty2, primary screen, biochemical, biotinylated probe, 635/667 nm fluorescence (AID 1094).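 Further: score merges spot fluorescence near 667 nm with spot signal-to-noise ratio.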 Conditions: higher = more signal.
Experiment [18] has as its system Noggin (protein binding on small-molecule microarray). The experiment can be described thus: Noggin binders on small-molecule microarray, primary screen, biochemical, 635/667 nm fluorescence (AID 1095).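 Further: score merges 667 nm feature fluorescence with signal to noise over triplicate slides.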 The note with it: 635 nm fluorescence, higher = more signal.
Experiment [19] concerns the target Neurogenic locus notch homolog protein 3 (Homo sapiens) (UniProt Q9UM47). Nature of the experiment: NOTCH3 binders on small-molecule microarray, primary screen, biochemical, 635/667 nm fluorescence (AID 1096). The note with it: NOTCH3 binding, 635 nm fluorescence, higher = more signal.
The nature of experiment [20]: small-molecule microarray binders of probe aEGFR, primary screen, biochemical, biotinylated probe, 635/667 nm fluorescence (AID 1097).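 Further: probe is a biotinylated anti-EGFR antibody binding compounds printed on slides; score combines fluorescence near 667 nm and signal to noise of each spot.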 The note with it: higher = more signal.

Sequence of Torsin-1A-interacting protein 2 (Homo sapiens) (Q8NFQ8 whole entry, looked up): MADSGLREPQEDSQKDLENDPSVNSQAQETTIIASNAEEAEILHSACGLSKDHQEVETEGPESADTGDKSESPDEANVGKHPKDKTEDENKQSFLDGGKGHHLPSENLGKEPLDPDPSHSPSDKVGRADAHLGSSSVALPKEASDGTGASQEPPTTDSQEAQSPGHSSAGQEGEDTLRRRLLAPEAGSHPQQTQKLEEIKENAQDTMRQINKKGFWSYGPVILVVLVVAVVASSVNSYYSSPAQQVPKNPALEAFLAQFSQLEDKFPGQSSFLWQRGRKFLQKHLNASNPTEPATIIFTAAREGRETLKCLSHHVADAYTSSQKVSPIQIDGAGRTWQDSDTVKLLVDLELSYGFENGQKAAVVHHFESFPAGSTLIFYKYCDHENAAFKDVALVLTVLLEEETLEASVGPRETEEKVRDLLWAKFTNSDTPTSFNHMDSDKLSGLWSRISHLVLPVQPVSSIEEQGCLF
Sequence of Pro-neuregulin-1, membrane-bound isoform (Homo sapiens) (Q02297 whole entry, looked up, the tested form may be a part, canonical isoform): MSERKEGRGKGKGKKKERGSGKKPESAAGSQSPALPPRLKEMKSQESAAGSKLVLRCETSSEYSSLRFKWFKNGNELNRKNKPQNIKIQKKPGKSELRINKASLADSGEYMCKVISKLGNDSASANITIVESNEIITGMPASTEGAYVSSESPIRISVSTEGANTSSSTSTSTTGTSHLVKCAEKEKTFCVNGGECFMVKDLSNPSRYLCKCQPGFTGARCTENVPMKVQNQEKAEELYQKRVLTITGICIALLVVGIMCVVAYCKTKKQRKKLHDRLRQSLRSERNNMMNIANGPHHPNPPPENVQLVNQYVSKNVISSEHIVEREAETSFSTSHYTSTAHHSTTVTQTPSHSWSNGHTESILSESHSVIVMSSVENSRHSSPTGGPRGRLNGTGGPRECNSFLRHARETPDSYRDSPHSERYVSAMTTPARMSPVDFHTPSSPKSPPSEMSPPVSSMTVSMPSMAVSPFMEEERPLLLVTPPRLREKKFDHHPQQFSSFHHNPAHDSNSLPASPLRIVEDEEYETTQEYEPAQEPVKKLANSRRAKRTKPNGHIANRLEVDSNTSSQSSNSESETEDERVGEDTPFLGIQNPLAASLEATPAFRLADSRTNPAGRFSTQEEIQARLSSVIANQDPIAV
Sequence of Neurogenic locus notch homolog protein 3 (Homo sapiens) (Q9UM47 whole entry, looked up): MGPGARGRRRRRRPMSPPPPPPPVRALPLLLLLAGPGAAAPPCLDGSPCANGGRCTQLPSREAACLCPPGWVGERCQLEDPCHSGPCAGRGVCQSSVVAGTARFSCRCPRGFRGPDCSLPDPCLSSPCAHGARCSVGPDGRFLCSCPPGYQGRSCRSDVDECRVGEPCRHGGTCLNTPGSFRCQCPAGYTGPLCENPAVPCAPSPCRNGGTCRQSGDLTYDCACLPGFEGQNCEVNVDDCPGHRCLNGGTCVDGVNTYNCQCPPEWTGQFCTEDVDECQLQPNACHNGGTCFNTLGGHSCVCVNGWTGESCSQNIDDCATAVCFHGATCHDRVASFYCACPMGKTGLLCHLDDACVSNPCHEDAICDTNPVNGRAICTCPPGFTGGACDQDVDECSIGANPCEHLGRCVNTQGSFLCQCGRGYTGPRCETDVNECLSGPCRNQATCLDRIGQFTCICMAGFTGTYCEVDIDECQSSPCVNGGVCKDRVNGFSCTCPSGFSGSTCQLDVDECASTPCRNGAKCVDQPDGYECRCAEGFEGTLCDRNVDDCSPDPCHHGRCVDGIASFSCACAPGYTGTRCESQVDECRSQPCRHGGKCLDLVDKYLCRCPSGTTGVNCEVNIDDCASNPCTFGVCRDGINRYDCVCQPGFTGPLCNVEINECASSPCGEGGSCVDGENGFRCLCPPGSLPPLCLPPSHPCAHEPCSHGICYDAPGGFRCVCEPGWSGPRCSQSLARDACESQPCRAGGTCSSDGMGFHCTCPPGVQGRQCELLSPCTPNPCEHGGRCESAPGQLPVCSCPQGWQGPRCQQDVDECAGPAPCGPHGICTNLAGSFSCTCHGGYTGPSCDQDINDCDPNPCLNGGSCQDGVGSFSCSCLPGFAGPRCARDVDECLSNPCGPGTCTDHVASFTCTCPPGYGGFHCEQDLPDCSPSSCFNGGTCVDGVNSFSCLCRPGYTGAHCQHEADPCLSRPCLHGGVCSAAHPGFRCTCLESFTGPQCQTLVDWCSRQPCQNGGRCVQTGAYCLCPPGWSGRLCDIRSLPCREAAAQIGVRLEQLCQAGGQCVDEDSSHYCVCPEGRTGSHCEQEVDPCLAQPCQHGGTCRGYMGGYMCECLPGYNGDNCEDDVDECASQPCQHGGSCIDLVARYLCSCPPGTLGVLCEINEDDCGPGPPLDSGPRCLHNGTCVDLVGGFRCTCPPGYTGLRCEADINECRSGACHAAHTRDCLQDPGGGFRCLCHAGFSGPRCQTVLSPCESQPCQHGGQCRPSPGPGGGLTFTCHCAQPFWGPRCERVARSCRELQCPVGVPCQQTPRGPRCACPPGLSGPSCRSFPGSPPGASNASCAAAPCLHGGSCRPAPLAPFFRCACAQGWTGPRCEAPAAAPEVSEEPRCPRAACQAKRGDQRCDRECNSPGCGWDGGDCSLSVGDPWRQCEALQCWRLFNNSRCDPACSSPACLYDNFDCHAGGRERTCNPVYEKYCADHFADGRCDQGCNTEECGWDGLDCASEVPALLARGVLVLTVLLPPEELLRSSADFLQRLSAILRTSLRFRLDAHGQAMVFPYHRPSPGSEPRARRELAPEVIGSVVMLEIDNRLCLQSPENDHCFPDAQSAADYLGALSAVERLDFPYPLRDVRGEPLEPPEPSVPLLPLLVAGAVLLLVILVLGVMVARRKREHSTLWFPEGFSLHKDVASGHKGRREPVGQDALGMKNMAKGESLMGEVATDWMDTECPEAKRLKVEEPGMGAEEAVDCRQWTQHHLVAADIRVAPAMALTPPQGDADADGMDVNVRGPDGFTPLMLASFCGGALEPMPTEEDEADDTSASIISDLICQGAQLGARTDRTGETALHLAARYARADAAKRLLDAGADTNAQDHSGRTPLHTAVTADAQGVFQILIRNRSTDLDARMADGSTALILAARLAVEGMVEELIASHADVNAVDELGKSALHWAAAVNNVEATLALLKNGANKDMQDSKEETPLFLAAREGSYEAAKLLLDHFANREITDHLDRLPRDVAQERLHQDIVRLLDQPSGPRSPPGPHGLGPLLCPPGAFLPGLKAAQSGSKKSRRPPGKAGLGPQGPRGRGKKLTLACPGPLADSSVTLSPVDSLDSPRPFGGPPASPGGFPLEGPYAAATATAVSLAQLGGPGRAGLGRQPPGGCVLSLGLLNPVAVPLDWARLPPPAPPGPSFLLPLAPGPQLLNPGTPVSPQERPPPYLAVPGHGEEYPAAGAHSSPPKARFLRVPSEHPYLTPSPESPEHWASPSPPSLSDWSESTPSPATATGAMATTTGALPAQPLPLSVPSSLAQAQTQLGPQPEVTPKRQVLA

As to `NC(=O)N1C(=O)C2C(C1=O)C1C=C(c3ccc(CO)cc3)C2C(c2cccs2)N1Cc1cccc(OC(F)(F)F)c1` (stereo not given), the composite z-score in [1] is 0.677; in experiment [2] it was 0.639; in experiment [3] it was -0.0085; in experiment [4], 0.326; in experiment [5], -0.596; in experiment [6] it was 1.3. For the same compound, the composite z-score was 0.106 in [7]; 0.322 in [9]; -0.0645 in experiment [10]; -0.139 in [11]; 1.01 in experiment [15]; 0.181 in experiment [17]. The results for the composite z-score in experiment [18], in [19] and in experiment [20] were -0.312, -0.146 and 0.0089, respectively. The z-score in [8] was -0.723 (inactive); in [12], -1.7 (inactive); in experiment [13], -4.45 (inactive); in experiment [14], 3.82 (inactive); in experiment [16], -0.528 (inactive).
As to `COc1ccc(CCNC(=O)[C@@]2(Sc3ccc(C)cc3)CC(=O)N(C3Cc4ccccc4C3)[C@@H]2c2ccc(CO)cc2I)cc1`, the composite z-score was 0.538 in experiment [1]; 0.0778 in [2]; -0.0558 in experiment [3]; -0.183 in experiment [4]; -0.813 in [5]; 1.54 in experiment [6]. The composite z-score in experiment [7] came to 0.948; in [9], 0.0627; in experiment [10] it was 0.0854; in experiment [11], 0.789; in experiment [15] it was 1.99; in [17] it was 0.119. Moreover, the composite z-score is -1.37 in experiment [18], -0.0239 in experiment [19] and -0.172 in experiment [20]. Also, the z-score was -0.518 (inactive) in experiment [8]; 0.534 (inactive) in experiment [12]; -2.75 (inactive) in experiment [13]; 3.02 (inactive) in experiment [14]; 0.171 (inactive) in [16].
Turning to `COc1ccccc1CN1C(=O)c2ccccc2[C@@H](C(=O)NC2CC2)[C@@H]1c1ccc(CO)cc1`, the composite z-score in experiment [1] worked out at 0.11; in [2], 0.293; in experiment [3], 0.0233; in experiment [4], 0.986; in experiment [5], 1.48; in experiment [6], 1.12. Besides, the composite z-score in experiment [7] stood at 1.29; in experiment [9], 0.592; in experiment [10], 0.075; in experiment [11] it was 1.54; in experiment [15] it was 2.28; in [17] it was 0.488. In addition, the composite z-score in experiment [18] is 1.47; in experiment [19], 1.06; in experiment [20], 0.194. The z-score in [8] is -3.17 (inactive); in [12] it was 0.827 (inactive); in [13], -0.392 (inactive); in experiment [14] it was 0.344 (inactive); in [16], 0.772 (inactive).
For the compound `CN(C)CCCCCCNC(=O)[C@H]1C[C@H]2C(=O)N[C@@H](CCCCN)C(=O)N2[C@H]1c1cccc(OCCO)c1`, the composite z-score in experiment [1] was determined as 3.62; in experiment [2] it was 2.48; in [3], 0.898; in experiment [4], 1.15; in experiment [5] it was 1.65; in experiment [6] it was 2.67. Moreover, the composite z-score in [7] amounted to 1.55; in [9] it was 3.58; in [10] it was 3.28; in experiment [11], 1.56; in experiment [15], 4.65; in experiment [17], 1.76. Further, the values for the composite z-score in [18], in [19] and in [20] were 2.06, 1.01 and 1.12, respectively. The z-score is 3.88 (inactive) in experiment [8]; -0.871 (inactive) in [12]; -9.2 (active) in experiment [13]; -0.622 (inactive) in experiment [14]; -0.15 (inactive) in [16].
Consider `CC(C)C[C@@H]1NC(=O)[C@H](C(C)C)NC(=O)[C@@]23C(=O)N[C@@H](Cc4ccccc4)C2[C@H](C)[C@@]2(C)O[C@H]2C3/C=C/CC/C=C/CNC1=O` (stereo not given in full), for which the composite z-score was -0.368 in experiment [1]; 0.0032 in experiment [2]; -0.144 in experiment [3]; 0.518 in [4]; 0.729 in experiment [5]; 0.133 in experiment [6]. Further, the composite z-score is 1.02 in experiment [7]; 0.0815 in experiment [9]; -0.0061 in experiment [10]; 1.55 in experiment [11]; 2.27 in experiment [15]; -0.0346 in [17]. Moreover, the values for the composite z-score in experiment [18], in [19] and in experiment [20] were 0.782, 1.03 and -0.096, respectively. The z-score is -0.537 (inactive) in experiment [8]; -0.0106 (inactive) in experiment [12]; -0.328 (inactive) in experiment [13]; -0.522 (inactive) in experiment [14]; -0.215 (inactive) in [16].
